target: Neurogenic locus notch homolog protein 3 (Homo sapiens) (UniProt Q9UM47); test: NOTCH3 binders on small-molecule microarray, primary screen, biochemical, 635/667 nm fluorescence (AID 1096); settings: NOTCH3 binding, 635 nm fluorescence, higher = more signal
Sequence (Q9UM47 whole entry, looked up): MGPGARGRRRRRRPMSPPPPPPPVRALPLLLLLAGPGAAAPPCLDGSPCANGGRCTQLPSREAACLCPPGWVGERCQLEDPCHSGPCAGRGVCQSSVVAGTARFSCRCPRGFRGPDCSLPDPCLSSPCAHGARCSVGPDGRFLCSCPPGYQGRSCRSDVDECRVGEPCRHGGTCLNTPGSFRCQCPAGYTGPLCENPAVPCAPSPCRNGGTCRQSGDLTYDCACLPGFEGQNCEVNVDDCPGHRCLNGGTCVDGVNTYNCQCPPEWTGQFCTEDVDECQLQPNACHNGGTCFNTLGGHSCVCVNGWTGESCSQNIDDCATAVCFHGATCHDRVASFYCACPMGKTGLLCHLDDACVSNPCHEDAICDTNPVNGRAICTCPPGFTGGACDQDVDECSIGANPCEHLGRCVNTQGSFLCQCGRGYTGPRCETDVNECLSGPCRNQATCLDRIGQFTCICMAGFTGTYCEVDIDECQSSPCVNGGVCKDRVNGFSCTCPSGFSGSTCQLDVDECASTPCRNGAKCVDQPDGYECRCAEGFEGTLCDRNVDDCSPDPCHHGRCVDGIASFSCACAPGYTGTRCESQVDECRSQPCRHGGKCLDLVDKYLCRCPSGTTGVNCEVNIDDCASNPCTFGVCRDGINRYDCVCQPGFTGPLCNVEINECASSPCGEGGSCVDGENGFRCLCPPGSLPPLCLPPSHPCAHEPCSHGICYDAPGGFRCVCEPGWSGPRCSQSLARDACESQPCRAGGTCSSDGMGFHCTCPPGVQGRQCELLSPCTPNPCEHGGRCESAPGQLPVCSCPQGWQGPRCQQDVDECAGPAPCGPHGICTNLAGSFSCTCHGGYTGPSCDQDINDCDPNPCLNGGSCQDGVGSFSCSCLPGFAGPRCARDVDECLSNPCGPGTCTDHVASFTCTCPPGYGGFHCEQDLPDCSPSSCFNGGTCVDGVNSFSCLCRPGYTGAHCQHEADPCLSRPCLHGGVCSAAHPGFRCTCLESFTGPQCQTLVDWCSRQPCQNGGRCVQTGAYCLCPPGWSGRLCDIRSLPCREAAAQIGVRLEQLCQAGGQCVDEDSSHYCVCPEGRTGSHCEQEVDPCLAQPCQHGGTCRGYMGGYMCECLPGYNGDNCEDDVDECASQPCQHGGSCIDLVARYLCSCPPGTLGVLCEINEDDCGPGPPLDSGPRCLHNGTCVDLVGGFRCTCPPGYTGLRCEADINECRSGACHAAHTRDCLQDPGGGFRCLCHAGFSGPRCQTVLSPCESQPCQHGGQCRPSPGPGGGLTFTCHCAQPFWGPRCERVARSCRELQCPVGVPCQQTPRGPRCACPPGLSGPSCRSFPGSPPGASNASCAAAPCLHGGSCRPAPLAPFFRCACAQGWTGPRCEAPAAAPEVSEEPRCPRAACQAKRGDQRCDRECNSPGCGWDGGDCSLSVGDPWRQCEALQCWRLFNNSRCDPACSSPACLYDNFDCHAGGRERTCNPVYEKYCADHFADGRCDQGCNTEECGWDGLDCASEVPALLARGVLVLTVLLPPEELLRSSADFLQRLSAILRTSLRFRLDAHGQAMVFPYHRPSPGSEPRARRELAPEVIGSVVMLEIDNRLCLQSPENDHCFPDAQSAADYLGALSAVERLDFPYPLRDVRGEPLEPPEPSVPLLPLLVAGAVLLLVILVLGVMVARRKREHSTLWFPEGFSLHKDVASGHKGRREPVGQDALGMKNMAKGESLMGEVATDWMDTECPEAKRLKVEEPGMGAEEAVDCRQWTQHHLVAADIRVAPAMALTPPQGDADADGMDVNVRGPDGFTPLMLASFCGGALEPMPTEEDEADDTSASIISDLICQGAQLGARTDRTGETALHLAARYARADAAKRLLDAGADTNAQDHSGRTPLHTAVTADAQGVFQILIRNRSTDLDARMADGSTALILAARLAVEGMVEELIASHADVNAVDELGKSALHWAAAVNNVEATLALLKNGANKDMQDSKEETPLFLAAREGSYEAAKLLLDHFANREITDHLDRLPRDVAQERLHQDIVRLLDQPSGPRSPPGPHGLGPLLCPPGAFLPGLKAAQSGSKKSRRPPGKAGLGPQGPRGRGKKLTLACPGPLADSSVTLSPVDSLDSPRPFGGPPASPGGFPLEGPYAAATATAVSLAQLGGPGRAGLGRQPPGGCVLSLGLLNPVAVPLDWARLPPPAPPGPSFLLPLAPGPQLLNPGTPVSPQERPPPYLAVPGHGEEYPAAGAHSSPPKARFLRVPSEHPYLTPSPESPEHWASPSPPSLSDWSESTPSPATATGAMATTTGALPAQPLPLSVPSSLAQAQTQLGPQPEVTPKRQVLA

Structure (SMILES)	composite z-score
O=C(O)[C@]1(CCS(=O)(=O)c2ccccc2)N=C(c2ccc(OCCCO)cc2)O[C@@H]1c1ccccc1	-0.687
[N-]=[N+]=NCc1ccccc1C[C@]1(C(=O)NCCN2CCOCC2)COC(c2ccc(OCCCO)cc2)=N1	0.486
CC(C)C[C@@H]1NC(=O)[C@@H]2C[C@H](C(=O)NCc3ccc(F)cc3)[C@H](c3ccc(O)cc3)N2C1=O	0.365
C=CCNC(=O)[C@H]1[C@@H]2C(=O)O[C@@H](c3ccccc3)[C@@H](c3ccccc3)N2[C@@H](c2ccc(O)cc2)[C@]12C(=O)N(C(=O)OCCOC)c1ccc(C#CC3(O)CCCCCC3)cc12	0.838
COCCOC(=O)N1C(=O)[C@@]2(c3cc(C#CCC(C(=O)OC)C(=O)OC)ccc31)[C@H](C(=O)N1CCCCCCC1)[C@H]1C(=O)O[C@H](c3ccccc3)[C@H](c3ccccc3)N1[C@@H]2c1ccc(O)cc1	1.07
O=[N+]([O-])c1ccc(C[n+]2ccc(-c3ccc(CO)cc3)cc2)o1	1.16
CN1C(=O)C2C=CC(C(O)COCc3ccccc3)N(Nc3ccccc3)C2C1=O (stereo not given)	0.896
COC(=O)[C@@]1(Cc2ccc(OC)cc2)[C@H]2c3cc(C(=O)N4CCCC4)n(CCc4ccc(O)c(OC)c4)c3C[C@H]2CN1C(=O)c1ccccc1	-0.56
C=C(CCCC)/C(=C/C[C@H](OC(=O)c1ccncc1)c1ccc(CO)o1)c1cc(C(=O)OC)ccc1OC	1.13
C[C@@H]1ON(c2ccccc2)[C@H](c2ccccc2)[C@H]1C(=O)N1C(=O)OC[C@H]1Cc1ccccc1	0.826

— PubChem BioAssay
